Compound activity as filed in PubChem.
Mot1-301 SUMO – inhibitors of SUMOylation pathway: yeast Mot1-301 growth rescue. S. cerevisiae Mot1-301 growth rescue, ATP luminescence, 38.5C; percent above DMSO median, 100 means doubled. growth rescue, % at 18.8 µM. 320,000 compounds, 1% hits. AID 2716;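 active = every valid replicate shows activation above 250% relative to neutral control wells; inactive = the rest, any valid replicate at or below 250%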;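 also: OY570 slx delta 5 strain wells were the positive control but not used for scaling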
Efflux pump mplx – blocks antifungal efflux pumps in multiplex yeast assay. S. cerevisiae Candida pump triplex, Nile Red efflux. inhibition, % at 10 µM. 330,000 compounds, 0.44% hits. AID 485275;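 active = plate passing quality check with inhibition over a set limit, or well fluorescence over plate mean plus 4 SD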;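 also: Nile Red retained in pooled yeast measured as flow cytometry median fluorescence; 0% = buffer negative control and 100% = Enniatin B positive control; higher means more Nile Red kept so more efflux inhibition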
HGIII-sPLA2 inh – Blocks human group III sPLA2 activity; Q9NZ20; QFRET BODIPY PC-A2 liposome hydrolysis, fluorescence; inhibition, % at 12.2 µM; 370,000 compounds, 0.56% hits; AID 743126;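 active = inhibition above mean plus 3 SD of compounds lying within the high and low control bounds, cut at about 19% in these data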;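 also: 0% = median of test compound wells and 100% = no enzyme DMSO wells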
Target sequence (Q9NZ20 whole entry, looked up): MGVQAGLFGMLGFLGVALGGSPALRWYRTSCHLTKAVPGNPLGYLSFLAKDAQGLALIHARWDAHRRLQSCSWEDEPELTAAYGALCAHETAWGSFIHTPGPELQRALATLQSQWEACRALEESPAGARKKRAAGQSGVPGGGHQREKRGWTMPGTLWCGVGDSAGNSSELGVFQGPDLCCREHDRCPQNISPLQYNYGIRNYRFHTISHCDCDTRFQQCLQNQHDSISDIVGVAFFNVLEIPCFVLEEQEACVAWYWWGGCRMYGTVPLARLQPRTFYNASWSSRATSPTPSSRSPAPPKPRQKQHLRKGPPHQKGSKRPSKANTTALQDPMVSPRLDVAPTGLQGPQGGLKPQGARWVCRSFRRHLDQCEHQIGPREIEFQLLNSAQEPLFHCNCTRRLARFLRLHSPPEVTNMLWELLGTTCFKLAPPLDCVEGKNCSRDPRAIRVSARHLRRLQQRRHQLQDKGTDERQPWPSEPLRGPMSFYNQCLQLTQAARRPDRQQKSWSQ
SKN-1 block – inhibitors of C. elegans SKN-1 | inhibition, % at 21.8 µM | C. elegans VP596 Pgst-4::GFP/RFP ratio, acrylamide-induced, 24 h | 360,000 compounds, 0.49% hits;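 active = interference check ratio from 0.5 to 1.5 plus GFP to RFP signal ratio inhibition reaching or exceeding a fixed threshold, cut at about 30% in these data, passing the limit was not always enough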
The depositor's hits bear a star; . = no result shown. Only some compounds are listed: those with a hit (about 2.2% of all), similar ones and a draw of the others.

SMILES | Mot1-301 SUMO | Efflux pump mplx | HGIII-sPLA2 inh | SKN-1 block
Cn1nc(C(C)(C)C)c([N+](=O)[O-])c1C(=O)N1CCCCCC1 | 444* | 0 | 0 | 20
CN(C)c1ccc(N/C=C/C(=O)c2ccco2)cc1 | 164 | 0 | 2 | 39*
CCn1c2ccc(F)cc2c2nc3ccccc3nc21 | 0 | 0 | 3 | 40*
CC(C)C(=O)Nc1ccc(-c2nc3ncccc3o2)cc1 | -8 | 0 | 5 | 19
Brc1cccc(-c2nc3ccc(Br)cn3c2Cc2ccsc2)c1 | . | . | -5 | 47*
CCC(C(=O)Nc1cccc(S(=O)(=O)N(C)c2ccccc2)c1)c1ccccc1 (centres undefined) | -10 | 0 | -15 | 40*
CC1(C)CC2(CC(c3ccccc3F)c3cc(Cl)c(O)cc3O2)NC(=S)N1 (centres undefined) | 3 | 0 | -8 | 5
CC(=N)c1c(O)cc(C)oc1=O | . | . | 0 | -4
Cc1cc2ccccc2n1CCNC(=O)c1ccccc1 | -7 | 0 | -6 | 48*
Cc1cccc(N=NC(=S)NNc2cccc(C)c2)c1 | . | . | 27* | 14
COC12NC(=O)N(C)C1(OC)C(=O)N(C)C(=O)N2C (centres undefined) | 241 | 0 | 1 | 3
CCOC(=O)C1=C(CSc2nc(-c3ccccc3)ccc2C#N)OC(N)=C(C#N)C1c1ccccc1 (centres undefined) | -11 | 0 | -31 | 37*
Cn1c(Cc2c[nH]c3ccccc23)n[nH]c1=S | 8 | 0 | 7 | 44*
C[C@H](O)[C@@H]1C(=O)N2CCc3ccc(N4CCN(C)CC4)cc3[C@@H]2C[C@@H]1N(C)C(=O)c1cccnc1 | . | . | 11 | -8
O=C(c1ccc(COc2ccc3ccccc3c2)o1)N1N=C(C(F)F)CC1(O)C(F)F (centres undefined) | 1 | 0 | . | 2
O=C(Nc1ccc(F)cc1)C(c1cccc(F)c1)N1CCN(C(=O)c2ccco2)CC1 (centres undefined) | . | . | -1 | 3
Cc1ccc(Cl)cc1NC(=O)C1CC1c1ccccc1 (centres undefined) | 14 | 0 | 2 | -2
Cc1ccc2nc(NNC(=O)c3ccc(S(=O)(=O)N4CCc5ccccc5C4)cc3)sc2c1 | -28 | 0 | 33* | -7
CC(C)Cn1c(N)c(-c2nc(C(C)C)c(C(=O)c3ccccc3F)s2)c(=O)n(C)c1=O | 6 | 0 | . | .
Cc1cccc(-n2c(C)n[nH]c2=S)c1 | -2 | 0 | 12 | 0
COc1ccc(N2C(=O)c3n[nH]c(C(C)C)c3C2c2ccccc2)cc1 (centres undefined) | . | . | -5 | .
COC(=O)C12OCC34C(CC5C(C)=C(O)C(=O)CC5(C)C3C(O)C1O)OC(=O)C(OC(=O)C=C(C)C)C24 (centres undefined) | . | . | -3 | 41*
CCOc1ccc(S(=O)(=O)N2CCN(Cc3ccc4c(c3)OCO4)CC2)cc1Cl | 386* | 0 | -16 | 8
CC(C)CCn1c(=O)c2ccccc2n2c(CCC(=O)NCC3CCCO3)nnc12 (centres undefined) | 7 | 0 | 7 | 15
Cc1ccc(C)c(NC(=O)C(NCC(C)(C)N2CCOCC2)c2ccccc2)c1 (centres undefined) | 767* | 0 | 0 | 12
SMILES | Mot1-301 SUMO | Efflux pump mplx | HGIII-sPLA2 inh | SKN-1 block
COc1cc(/C=N/NC(=O)c2cccnc2)ccc1OS(=O)(=O)c1cc(C)ccc1C | 115 | 0 | -20 | 1
O=C(Nc1ccccc1)c1cnc[nH]1 | -6 | 0 | 11 | 31*
O=C(CC1C[C@H](C(=O)N2CCOCC2)[C@@]2(CCC3CCCC3)c3[nH]c4ccccc4c3CCN2C1=O)NCCN1CCOCC1 (some centres undefined) | 9 | 0 | 5 | 21
Clc1ccccc1-c1nnc(-c2ccccc2Cl)o1 | 13 | 0 | -7 | 67*
Cc1ccc(-c2csc(NC(=S)NC(=O)/C=C/c3ccco3)n2)cc1 | -15 | 0 | -3 | -12
COc1ccc(NC(=O)C(c2ccc(Cl)cc2)C(C)C)cn1 (centres undefined) | -8 | 0 | . | -3
CCC(C)(C)n1nnnc1C(c1ccc2ncccc2c1)N1CCCC(C)C1 (centres undefined) | 342* | 0 | -7 | -8
CCCCCCCCN1C(=O)[C@@H](CC(=O)N2CCC(c3ccccc3)CC2)C[C@@]2(C(=O)OC)C1=C[C@H](C1CCCC1)O[C@@H]2C | . | . | 1 | .
COc1ccc(C(=O)c2c[nH]c(C(=O)NCCCn3ccnc3)c2)cc1 | 9 | 0 | -6 | -5
COc1ccc(C2c3[nH]c4ccccc4c3C[C@H]3C(=O)N(c4ccccc4C(=O)N4CCC(C(=O)O)CC4)C(=O)N23)cc1 (some centres undefined) | 342* | 1 | -10 | 2
CC(NC(=O)COC(=O)c1cc(=O)c2ccccc2o1)c1ccccc1 (centres undefined) | -12 | 0 | -1 | -4
CN(C)C(CNC(=O)CCc1nc2cc(Cl)ccc2n(Cc2ccccc2)c1=O)c1ccccc1 (centres undefined) | -11 | 0 | -12 | 57*
O=C(Nc1ccc2c(c1)CN(C(=O)Nc1ccc(F)cc1)CC2)c1ccccn1 | . | . | -2 | 38*
COc1cccc(CC(=O)OCC(=O)NC(C)c2ccc(F)cc2)c1 (centres undefined) | -2 | 0 | 7 | -9
CCCCCCC(=O)N(O)C1CC(=O)N(c2ccc(Br)cc2)C1=O (centres undefined) | 338* | 0 | -8 | 12
Cc1ccc(NC2=NC(c3ccc(O)cc3)n3c(nc(C)cc3=O)N2)cc1 (centres undefined) | -7 | 0 | -5 | 21
CN(C)c1ccc(/C=N/NC2=NS(=O)(=O)c3ccccc32)cc1 | 152 | 0 | 2 | 39*
CCCCN1/C(=C/c2ccc3ccccc3[n+]2CC)Sc2ccccc21 | . | . | . | 36*
CN(C)/C=C(\C=O)c1ncc(C(F)(F)F)cc1Cl | 905* | 0 | -1 | 0
Cn1cc(CC(=O)Nc2ccc(Oc3cccnc3)cc2)c2ccccc21 | . | . | -48 | .
Nc1ccc2nc(-c3ccccc3)[nH]c2c1 | 3 | 0 | 9 | -5
COC(=O)C1=C(C)N(c2ccc(Cl)cc2)/C(=C/c2ccc(O)cc2)C1=O | -18 | 0 | -19 | 8
N#C/C(=C/c1cc[nH]c1)C(N)=S | 295* | 0 | 6 | -7
Fc1ccc(-n2nnc(-c3cccnc3Cl)n2)cc1 | 9 | . | 5 | 68*
CCCSc1nc(N2CCOCC2)c2c(c1C#N)CC(C)(C)SC2 | -9 | 0 | 5 | 38*
Cc1cccc(Cn2cc(CN3CC(N(C)CCOC(=O)c4cc(C)cc(C)c4)CS3(=O)=O)nn2)c1 (centres undefined) | . | . | -15 | .
CC(C)CCOc1ccc(Cl)cc1CN1CCOCC1 | 313* | 0 | 3 | 3
S=C(NCc1ccccc1)NCc1ccc(CNC(=S)NCc2ccccc2)cc1 | -3 | 1 | -54 | 5
Cc1ccc2c(c1)[C@H]1[C@H](CO2)[C@H](c2ccccc2)[C@]2(C)C(=O)Nc3ccc(F)cc3C(=O)N12 | . | . | 1 | 3
